Molecular target: T1, USP22 (UniProt Q9UPT9)
T1 sequence (whole entry): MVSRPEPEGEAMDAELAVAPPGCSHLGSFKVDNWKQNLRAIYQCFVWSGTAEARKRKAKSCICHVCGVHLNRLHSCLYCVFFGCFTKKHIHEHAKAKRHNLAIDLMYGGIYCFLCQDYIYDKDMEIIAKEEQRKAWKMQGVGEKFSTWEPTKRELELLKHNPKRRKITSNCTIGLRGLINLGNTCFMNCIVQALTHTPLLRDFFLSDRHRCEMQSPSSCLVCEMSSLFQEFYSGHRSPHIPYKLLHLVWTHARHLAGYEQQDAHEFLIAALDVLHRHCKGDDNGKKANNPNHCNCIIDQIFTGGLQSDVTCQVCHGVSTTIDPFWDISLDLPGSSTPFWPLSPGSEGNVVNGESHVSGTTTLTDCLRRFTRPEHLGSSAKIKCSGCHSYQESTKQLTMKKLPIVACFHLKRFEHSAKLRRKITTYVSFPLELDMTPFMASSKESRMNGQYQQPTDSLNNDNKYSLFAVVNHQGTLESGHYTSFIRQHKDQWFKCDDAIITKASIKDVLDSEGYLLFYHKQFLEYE
Assay: log2 ratio of Biotin-Ahx-Ub-VS probe labelling (fragment/DMSO); higher = less target engagement (more negative = stronger competition), active = hit call of the paper (q ≤ 0.05, log2 ratio ≤ -1)
Conditions: compound concentration: 200 uM; treatment time: 3 h
Experimental: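 Competitive ABPP in HEK293T cell lysate. Lysates were treated with each chloroacetamide fragment at 200 µM for 3 h, then with Biotin-Ahx-Ub-VS (0.5 µM, 1 h), NeutrAvidin-enriched and analysed by diaPASEF LC-MS/MS. Protein LFQ was median-normalised; average log2 ratio is fragment/DMSO from an unpaired t-test (n=3 treated, n=44 DMSO). Hits: q ≤ 0.05, log2 ratio ≤ -1, unique peptides ≥ 2.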

log2 ratio of Biotin-Ahx-Ub-VS probe labelling, inactive:
Cc1noc(C)c1CNC(=O)CCl -0.912
CC(C)n1nccc1NC(=O)CCl 0.134
CN(C)C(=O)c1ccc(CNC(=O)CCl)cc1 0.0551
O=C(CCl)Nc1cc2c(cc1Cl)OCCO2 -0.112
COc1ccc(C2CCCN2C(=O)CCl)c(OC)c1 (stereo not given) -0.361
N#Cc1ccccc1N1CCN(C(=O)CCl)CC1 0.0569
O=C(CCl)NCCc1ccc(F)cc1 0.0853
CC(c1ccccc1)N(C)C(=O)CCl (stereo not given) 0.102
Cc1noc(N2CCN(C(=O)CCl)CC2)n1.Cl 0.0656
Cc1ccc(CNC(=O)CCl)nc1C.Cl 0.00229
O=C(CCl)N1CCCN(C(=O)c2ccc(Cl)cc2)CC1 -0.095
O=C(CCl)N1CCCC1c1ccsc1 (stereo not given) -0.304
NC(=O)C(Cc1ccccc1)NC(=O)CCl (stereo not given) -0.0897
Cc1ccn2cc(CNC(=O)CCl)nc2c1.Cl -0.112
COc1cc(Cl)c(C)cc1NC(=O)CCl -0.0389
O=C(CCl)NC1CCOc2ccccc21 (stereo not given) -0.51
Cc1nnc(C(NC(=O)CCl)c2ccccc2)n1C (stereo not given) 0.332
O=C(CCl)N1CCc2[nH]c3ccccc3c2C1 -0.357
O=C(CCl)NCCc1cccc2ccccc12 -0.385
Cc1ccccc1C1(CNC(=O)CCl)CCOCC1 -0.0958
O=C(CCl)NCC(=O)N1CCCC1 -0.00438
O=C(CCl)NC1CCC(C(F)(F)F)CC1 (stereo not given) 0.067
Cc1ccc(CN(C)C(=O)CCl)o1 -0.454
O=C(CN1CCN(C(=O)CCl)CC1)Nc1cccc(F)c1 0.00778
N#Cc1cnn(-c2ccccc2)c1NC(=O)CCl 0.00637
Cc1cccc(C(CNC(=O)CCl)N2CCOCC2)c1.Cl (stereo not given) -0.00636
CCN(C(=O)CCl)C1CCCCC1 0.0286
CC(NC(=O)CCl)c1noc(Cc2ccccc2)n1 (stereo not given) -0.322
O=C(CCl)NCCC1=CCCCC1 -0.0359
O=C(CCl)N(C1CCCC1)C1CCS(=O)(=O)C1 (stereo not given) 0.236
Cl.O=C(CCl)NCc1ccnc(Oc2ccccc2F)c1 -0.353
O=C(CCl)Nc1cccc(NC(=O)c2ccccc2)c1 0.406
O=C(CCl)N1CCN(C(=O)Nc2ccccc2)CC1 0.14
Cc1ccc(N(CCC#N)C(=O)CCl)cc1C 0.0466
C[C@H]1CN(C(=O)CCl)CCN1C(=O)c1cnn(C)c1.Cl -0.177
N#Cc1ccc(Cl)cc1NC(=O)CCl 0.184
O=C(CCl)NCC1(c2ccccc2)CC1 0.0204
CCN1C(=O)C2CN(C(=O)CCl)CCN2C1=O (stereo not given) 0.199
O=C(CCl)NC1CCCCNC1=O (stereo not given) -0.0454
O=C(CCl)N1CCC(c2ccn[nH]2)C1 (stereo not given) -0.234

Reference: the supplement of paper PMC11732987, “Enantioselective OTUD7B fragment discovery through chemoproteomics screening and high-throughput optimisation” (Communications Chemistry, 2025)
